Rows were chosen to be rich in hits. Some 19% of all compounds tested hit in one or more screens of this group.
TDP1 cell CPT – DT40-hTDP1 cell growth loss with CPT; chicken DT40 Tdp1-/-;hTDP1 cells + 20 nM CPT, ATP luminescence, 48 h; Potency, µM (doses to about 46.2 µM), actives largely listed as inhibitors; hit rate 12% among 420,000; also: nearly all actives have a fitted effect of over 55% in size
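Cell growth measured by CellTiter-Glo luminescence after a minimum 48 h, 37 C compound exposure with 20 nM CPT in Tdp1-knockout DT40 cells stably expressing hTDP1, seeded 400/well; qHTS titration format.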
MCF10A rerep – DNA re-replication induction in MCF 10a cells; MCF 10A DNA re-replication, Hoechst nuclear intensity, 48 h; Potency, µM (highest dose often 46.1 µM), actives largely listed as activators; hit rate 2.9% among 350,000; AID 624296; also: nearly all actives have a fitted effect of over 50% in size
SW480 rereplic – inducers of DNA re-replication in SW480 colon cancer cells; AID 624297; SW480 DNA re-replication, Hoechst DNA content imaging, 48 h; hit rate 1.8% among 340,000; Potency, µM (top dose mostly 46.1 µM), hits mostly activators; also: nearly all actives have a fitted effect of over 55% in size
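250 cells/well; 23 nL cpd via pin tool; 48 hr, 37 C, 5% CO2; Hoechst 40 min; imager read of total nuclear intensity, ex 405/em 500-530 nm.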
Chronic BCR inh – blocks chronic active B-cell receptor signaling; hit rate 0.05% among 340,000; Potency, µM (highest dose often 46.1 µM), most hits filed as inhibitors; AID 493014; ABC-DLBCL IkBa-CBG/CBR reporter, luminescence ratio, 4 h; active = well fitted inhibition curve with a large enough effect in the signal ratio, with a control signal flat, not every such curve was filed as active; inconclusive = small, poorly fitted or top-dose-only effect, or effect the other way, or a change in a side signal; the % refers to the signal ratio
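TMD8 human ABC-DLBCL cells with doxycycline-inducible IκBα–green luciferase fusion and unfused red luciferase, in 0.5% FBS medium; compounds up to 46 uM, 4 h at 37C. Green/red luminescence ratio, filter-overlap corrected, fitted to concentration-response curves.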
TDP1 cell noCPT – qHTS for Inhibitors of human tyrosyl-DNA phosphodiesterase 1 (TDP1): qHTS in cells in absence of CPT; hit rate 15% among 420,000; DT40 Tdp1-/- hTDP1 cells, no CPT, ATP luminescence, 48 h; Potency, µM (titrated, usually from 46.2 µM), hits mostly inhibitors; also: nearly all actives have a fitted effect of over 55% in size
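Chicken DT40 Tdp1-/- cells complemented with human TDP1, screened without camptothecin (DMSO vehicle only), 400 cells/well. Compounds pin-transferred, cells incubated at 37 °C for at least 48 hr. Growth read as ATP-dependent luminescence (CellTiter-Glo, 30 min at RT).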
IL1B secr inh – inhibitors of inflammasome signaling (IL-1 beta secretion) | activity change, % at 57.5 µM | THP-1 LPS/ATP IL-1B secretion, AlphaLISA, 16 h; active compounds read low | hit rate 4.7% among 360,000; in the data active = activity change below about -50%; inconclusive = mostly about -30% to -49%
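THP-1 cells pretreated 1 hr with compounds (up to 57.5 uM final), then stimulated with LPS (250 ng/mL final) plus ATP (1.25 mM final); secreted IL-1B measured by AlphaLISA after 16 hr, decreased signal indicating inhibition.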
Hits are given with their value; – = inactive; ? = inconclusive; · = not tested or not shown. Unless noted, calls follow the shape of the dose curve; as a rule, active = well fitted curve in the direction sought with a large enough effect; inconclusive = small, poorly fitted or top-dose-only effect, or another doubt; inactive = no such curve, though single readings can be large; an effect the other way counts as inactive or inconclusive.

SMILES	TDP1 cell CPT	MCF10A rerep	SW480 rereplic	Chronic BCR inh	TDP1 cell noCPT	IL1B secr inh
C=CCN1C(=O)/C(=C/c2ccc(OC)cc2)S/C1=N/c1nccs1	–	–	–	–	–	–
Cc1cc(NC(=O)CN2CCC(C)CC2)nc2c1c(=O)oc1ccccc12	?	·	·	·	20.6µM	·
COc1ccc(CCNC(=O)CN2CCN(c3cccc(C(F)(F)F)c3)CC2)cc1	?	–	–	?	?	–
COC(=O)C1(Cc2cc(-c3cccnc3)no2)CCN(C(=O)OC(C)(C)C)CC1	?	?	–	–	?	–
OCC1OC(n2ccc3c(NO)ncnc32)C(O)C1O (centres undefined)	0.146µM	0.164µM	?	·	0.146µM	-102.2
Cc1ccc(-n2nc(CO)c(C(=O)NCCc3ccccc3)n2)cc1C	–	·	·	·	?	·
Cc1ccsc1C(=O)OCC(=O)N1CC(C)CC(C)C1 (centres undefined)	–	?	–	–	–	–
CC(CCc1ccccc1)NC(=O)CNC(=O)c1ccccc1Br (centres undefined)	–	–	–	–	–	–
C=CCSc1nnc2c(n1)OC(C)=Nc1ccc(Br)cc1-2	–	–	–	–	–	–
C#CCN(C(=O)c1ccc(OC)c(OC2CCN(C(C)C)CC2)c1)C1CCCCC1	–	–	–	–	–	–
CN(C)CC1CC/C(=C\c2ccc(O)cc2)C1=O (centres undefined)	0.581µM	3.26µM	10.3µM	·	1.3µM	-113.2
CCCCN(C)C(=O)c1ccc2c(=O)n3nc(Nc4cc(C)ccc4C)sc3nc2c1	13µM	·	·	·	11.6µM	·
c1csc(-c2nc(N3CCCCC3)no2)c1	?	–	–	?	–	–
CN(C)CC1CCC/C(=C\c2ccc(OC(=O)c3ccc(Cl)cc3)cc2)C1=O (centres undefined)	0.517µM	?	?	·	0.411µM	-99.6
CN(C)NC(=S)NC1CC2CCC1C2 (centres undefined)	–	–	–	–	–	–
Cc1cccc(C)c1NC(=O)C(c1ccc([N+](=O)[O-])cc1)N(C)C(=O)c1ccccn1 (centres undefined)	6.5µM	–	–	–	3.3µM	–
Cc1ccc(N=Nc2ccc3ccccc3c2O)cc1	?	–	–	–	?	–
CC(C)CCNc1nc(N)c([N+](=O)[O-])c(N2CCCCCC2)n1	?	?	?	–	16µM	–
CCOC(=O)c1ccc(NC(=O)c2nc[nH]c2C(=O)NCCCCNC(=O)c2[nH]cnc2C(=O)Nc2ccc(C(=O)OCC)cc2)cc1	?	–	–	–	4.61µM	–
O=C(Cc1ccc(Cl)cc1)N1CCN(c2ccc(F)cc2)CC1	?	–	–	–	?	–
Cc1ccc(C)c(Cn2c(=O)n(CCc3ccccc3)c(=O)c3c(C)c(C)sc32)c1	–	·	·	·	–	·
CCN(C(=O)CSc1nc(-c2cccs2)nc2ccccc12)C1CCS(=O)(=O)C1 (centres undefined)	?	?	–	–	?	-93
NC(=O)CCN1CCCCC1	–	–	–	–	–	–
Cc1sc(NC(=O)C2=COCCO2)c(C(N)=O)c1C	–	–	–	–	–	–
COc1ccccc1CCNC(=O)Cn1ccc2cc(S(=O)(=O)N3CCC(C)CC3)ccc21	?	–	–	?	?	?
SMILES	TDP1 cell CPT	MCF10A rerep	SW480 rereplic	Chronic BCR inh	TDP1 cell noCPT	IL1B secr inh
Cc1ccc(C(=O)N2CC3(C(C)C)CN(C(=O)c4ccc(C)cc4)CC(C(C)C)(C2)C3=O)cc1	?	–	–	–	15µM	–
COc1ccc(C(O)(CCC(C)C)C(CN2CCOCC2)c2ccccc2)cc1 (centres undefined)	23µM	?	–	–	21µM	?
Cc1ccccc1CN1C(=O)c2ccccc2C1c1nnnn1Cc1ccccc1 (centres undefined)	–	·	·	·	–	–
Cc1c(C(=O)N2CCNCC2)oc2ccccc12	–	–	–	?	–	–
COc1ccc(NC(=O)c2oc3ccccc3c2NC(=O)C23CC4CC(CC(C4)C2)C3)c(OC)c1	–	·	·	·	23µM	·
CCOc1ccc(CCNC(=O)c2cc3sc(CC)cc3n2C)cc1OCC	15µM	·	·	·	12µM	·
Cc1ccc2c(c1)C1CN(C)CCC1N2S(=O)(=O)c1ccccc1F (centres undefined)	–	–	–	–	–	-51
Cc1cc(NC(=O)c2ccc(S(=O)(=O)N(C)C)cc2)no1	–	–	–	?	–	–
COc1cc(/C=N/Nc2nc3ccccc3[nH]2)cc(OC)c1O	4.1µM	?	–	?	3.7µM	-99
Oc1ccc(N=Nc2ccc3c(c2)OCO3)c2ccccc12	·	·	·	–	·	·
CCN(CC)c1ccc(C(=O)N/N=C(\C)c2cccnc2)cc1	–	–	–	–	–	–
CCCCN(CC)C(=O)Cn1ncc2c3ccccc3n(CCC)c2c1=O	?	–	–	–	23µM	–
O=C(CSc1nc(-c2cccs2)cc(C(F)(F)F)n1)Nc1cc(OCC(F)(F)F)cc([N+](=O)[O-])c1	?	?	–	–	18µM	–
Cc1cccc(N2CCN(S(=O)(=O)c3ccc4c(c3)NC(=O)C(C)S4)CC2)c1C (centres undefined)	20.6µM	–	–	?	?	–
O=C(Nc1cc(SCCO)cc([N+](=O)[O-])c1)c1ccc(Br)o1	?	–	–	?	21µM	–
COc1ccc(C(C)=O)cc1CN1C(=O)C(Cc2ccccc2)ON=C1c1ncccc1C (centres undefined)	21µM	·	·	·	?	–
Cc1cccc(Cn2c(=O)n(CCc3ccccc3)c(=O)c3c(C)c(C)sc32)c1	21µM	·	·	·	?	·
Cn1c(C(=O)N2CCCC(C(=O)O)C2)cc2sccc21 (centres undefined)	–	–	–	–	–	–
O=C(CSc1nc2cc(C(=O)NC3CCCC3)ccc2c(=O)n1CC1CCCO1)c1cccc(Cl)c1 (centres undefined)	20.6µM	·	·	·	23.1µM	·
O=c1cc(-c2ccccc2)nc2cc(-c3ccco3)[nH]n12	?	–	–	?	–	–
COc1cccc(/C=N/Nc2nc3ccccc3n3cnnc23)c1O	5.8µM	?	?	?	5.8µM	-112
CCN(CC)CCNC(=O)c1ccc(Cn2c(SCc3ccccc3)nc3cccnc32)cc1	–	·	·	·	–	·
COc1ccc2nc(C)cc(N3CCN(c4ccccc4)CC3)c2c1	21µM	–	–	–	18µM	-65
CCOc1ccccc1N1CC(c2nc3ccccc3n2CCCOc2ccccc2)CC1=O (centres undefined)	–	·	·	·	?	·
O=C(COCc1cc(-c2cccs2)on1)NCc1cccc(Cl)c1	–	·	·	·	–	·
Cc1cc(C(=O)N/N=C/c2cc(N=Nc3ccccc3)ccc2O)n[nH]1	5.8µM	–	?	–	6.5µM	–
